# Experimental data reported in PubChem BioAssay AID493170 (National Center for Advancing Translational Sciences (NCATS), 2011).
# Results filed as inconclusive are left out. A call without a number means that no potency is given here. Calls of active or inactive are those of the source. Calls come from the whole dose curve; as a rule, active = well fitted inhibition curve with a large enough effect; inconclusive = small, poorly fitted or top-dose-only effect, or effect the other way; inactive = flat fitted curve, though single readings scatter.
# Molecular target: Ubiquitin carboxyl-terminal hydrolase 2 (Homo sapiens) (UniProt O75604)
# Assay: Ub-rhodamine 110 based assay for inhibitors Ubiquitin-specific Protease USP2a; note: nearly all actives have a fitted effect of over 50% in size
# Conditions: USP2a Ub-rhodamine110 cleavage, fluorescence; series mostly up to 38.3 µM
# Description: NIH Molecular Libraries Probe Centers Network [MLPCN] NIH Chemical Genomics Center [NCGC] MLPCN Grant: XO1-MH079852-01 PI Name: Nicholson, Ben. Progenra Inc, Malvern, PA NCGC Assay Overview: Homeostasis of cellular proteins is maintained through a combination of synthesis and degradation. The pathway that accounts for the majority of protein degradation is the ubiquitin-proteasomal pathway. Ubiquitin (Ub) is highly conserved in all cells and the generation of a multi-Ub chain typically targets proteins for degradation by the proteasome. However, ubiquitination is highly reversible and dynamic. Deubiquitination, the reverse process, is catalyzed through the action of enzymes referred to as isopeptidases or deubiquitinating enzymes (DUBs). This group of enzymes is collectively responsible for maintaining adequate pools of free ubiquitin and regulating the ubiquitination status of cellular proteins. The class of DUBs referred to as the ubiquitin-specific proteases (USP) family functions endoproteolytically to cleave Ub chains from a wide range of protein substrates. USP2a deubiquitinates fatty acid synthase (FASN) which has recently been identified as an emerging oncology target. To identify inhibitors of USP2a a cell-free assay was employed. This assay measures cleavage of a profluorescent substrate (Ub-Rhodamine 110; Boston Biochem Cat#: U-555) by USP2a. The assay gives a fluorescent read-out at excitation/emission wavelengths of 485/531. The USP2a enzyme was provided by Progenra, Inc. licensed for sale by LifeSensors, Inc.
# NCGC Assay Protocol: The assay buffer, prepared fresh at the day of the assay, contains 20mM Tris-HCl pH 8.0, 2mM CaCl2, 2mM beta-Mercaptoethanol, 0.05% CHAPS. 3uL of 10 nM (5 nM final) USP2a, was dispensed into a medium-binding black solid Kalypsys 1,536 well plate using the Kalypsys dispenser. The assay plate was then pinned with 23nL compounds in DMSO with a Kalypsys pintool in columns 5-48 (0.3% final DMSO concentration). The negative control was buffer/DMSO only in column 3. The assay plate is incubated at RT for 30min. Subsequently, 3uL of 300 nM Ub-Rhod110 (150 nM final) was dispensed into the plate using a Kalypsys dispenser. Plates were read after every minute for 7 min on a ViewLux (Perkin Elmer) plate reader using the following wavelengths: Ex 485nm /Em 531nm. Data were normalized to the AC100 inhibition (buffer alone). Concentration-response curves were fitted to the normalized data and the concentration-response curves were then classified based on curve quality (r2), response magnitude and degree of measured activity. The time zero reading was used to flag fluorescence artifacts.
# Potency is the fitted concentration of half-maximal effect.
# Ubiquitin carboxyl-terminal hydrolase 2 (Homo sapiens), sequence (O75604 whole entry, looked up): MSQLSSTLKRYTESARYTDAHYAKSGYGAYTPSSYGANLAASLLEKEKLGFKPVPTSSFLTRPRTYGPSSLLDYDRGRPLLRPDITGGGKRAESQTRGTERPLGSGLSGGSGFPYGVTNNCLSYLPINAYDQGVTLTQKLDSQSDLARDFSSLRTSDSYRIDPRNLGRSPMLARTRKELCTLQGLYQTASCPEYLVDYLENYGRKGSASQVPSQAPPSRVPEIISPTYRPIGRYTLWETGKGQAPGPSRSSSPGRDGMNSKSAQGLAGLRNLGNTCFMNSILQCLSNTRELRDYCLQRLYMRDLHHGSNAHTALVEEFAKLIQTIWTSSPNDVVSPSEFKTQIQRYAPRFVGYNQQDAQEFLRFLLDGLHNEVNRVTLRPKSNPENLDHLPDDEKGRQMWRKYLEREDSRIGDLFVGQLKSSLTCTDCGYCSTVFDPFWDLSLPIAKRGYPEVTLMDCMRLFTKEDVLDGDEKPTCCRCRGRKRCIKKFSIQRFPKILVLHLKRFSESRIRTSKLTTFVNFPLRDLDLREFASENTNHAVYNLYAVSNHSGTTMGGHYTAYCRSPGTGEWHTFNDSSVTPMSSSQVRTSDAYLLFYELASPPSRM
row,SMILES,Potency
1,CC(C)N1C(=O)/C(=C/C=C/c2ccco2)C(=O)N(Cc2ccco2)C1=O,12.6 µM (active)
2,OC(c1ccncc1)(c1ccc(F)cc1)c1ccc(F)cc1,inactive
3,O=C(COc1ccc(S(=O)(=O)N2CCOCC2)cc1)N1CCN(Cc2ccc3c(c2)OCO3)CC1,inactive
4,Nc1ccc(S(=O)(=O)N2CCCCC2c2cccnc2)cc1 (stereo unspecified),inactive
5,O=c1[nH]c(=O)n(Cc2ccc(F)cc2)c(O)c1C=NCCCn1ccnc1,inactive
6,O=C1NC(=O)[C@]2(Cc3ccccc3N3CCN(c4ccccc4)CC32)C(=O)N1Cc1ccccc1 (stereo partly specified),6.31 µM (active)
7,Clc1ccc(C(c2ccc(Cl)cc2)n2cc[n+](CC(OCc3ccc(Cl)cc3Cl)c3ccc(Cl)cc3Cl)c2)cc1 (stereo unspecified),10 µM (active)
8,Cc1nn(Cc2ccc(Cl)cc2Cl)c(Cl)c1C(=O)Nc1ccc(OC(F)F)cc1,inactive
9,COc1ccc(S(=O)(=O)Cc2ccc(C(=O)N3CCC4(CC3)OCCO4)o2)cc1,inactive
10,CC1Oc2cc3c(-c4c(O)cc(O)c5c(O)c6c(cc45)OC(C)C(C)C6=O)c(O)cc(O)c3c(O)c2C(=O)C1C (stereo unspecified),2 µM (active)
11,CC(=Nc1ccc2c(c1)CCC2)c1c(O)n(C)c(=O)n(C)c1=O,inactive
12,FC(F)(F)c1ccc2c(c1)N(CCCN1CCN(CCCl)CC1)c1ccccc1S2,inactive
13,O=C(O)c1cccc2c1NC(C(=O)O)C1CC(Sc3ccccc3[N+](=O)[O-])C(Cl)C21 (stereo unspecified),5.01 µM (active)
14,COc1ccc(NC(=O)c2c(C)nn(Cc3ccccc3Cl)c2Cl)cc1Cl,inactive
15,CCCC1=C(C(=O)OCC)C2(C(=O)Nc3ccc(C)cc32)C(C#N)=C(N)O1 (stereo unspecified),inactive
16,CCCCn1c(=O)c(C(=O)Nc2ccccc2S(N)(=O)=O)c(O)c2ccccc21,10 µM (active)
